{"source": "PubChem BioAssay (NCI)", "note": "This is part of a sample that, as a whole, favours compounds with a hit. Of some 79,000 tested, about 15% had one in any assay. The source made the active and inactive calls. No stated cut-off is given here; in the data, active means growth inhibition above about 70%; inactive means the rest.", "data": [{"assay": "NCI Yeast Anticancer Drug Screen. Data for the mlh1 rad18 strain (AID 175)", "settings": "S. cerevisiae mlh1 rad18 strain growth inhibition; at 50.0 µM; stronger effect = higher value", "experimental": "Growth inhibition of yeast strains with defined genetic alterations is measured as a screen for potential anti-cancer activity. Selected strains with alterations in DNA damage repair or cell cycle control were exposed to compounds and growth inhibition was measured relative to vehicle treated controls. The strain used in this assay is mlh1 rad18", "values": [{"smiles": "Nc1nnnn1CCO", "growth inhibition": "-13.1% (inactive)"}, {"smiles": "CN(C)C(=S)Oc1cc(Cl)c(S(=O)(=O)F)cc1Cl", "growth inhibition": "99% (active)"}, {"smiles": "COc1cc2c(c3oc4cccc(O)c4c(=O)c13)[C@@H]1C=CO[C@@H]1O2", "growth inhibition": "-8.9% (inactive)"}, {"smiles": "O=[N+]([O-])c1cccc(N=Nc2ccc(N(CCCl)CCCl)cc2)c1", "growth inhibition": "11.6% (inactive)"}, {"smiles": "N.N.N.N.O=N[O-].O=N[O-].[Cl-].[Co+3]", "growth inhibition": "0.2% (inactive)"}, {"smiles": "CC/C=C/C1(C(C)C)C(=O)NC(=O)NC1=O", "note": "(tested in a mixture with another compound)", "growth inhibition": "13.7% (inactive)"}, {"smiles": "Nc1ccc(C(=O)O)cc1[As](O)O", "growth inhibition": "-17.8% (inactive)"}, {"smiles": "COC(=O)C1=CO[C@@H](C)[C@@H]2CN3CCc4c([nH]c5cc(OC)ccc45)[C@@H]3C[C@H]12", "growth inhibition": "-19.2% (inactive)"}, {"smiles": "CCCCCCCCCCCCCCCC[As](=O)(O)CCCCCCCCCCCCCCCC", "growth inhibition": "8.55% (inactive)"}, {"smiles": "OC1CCN(C2(c3ccccc3)CCCCC2)CC1", "growth inhibition": "0.15% (inactive)"}, {"smiles": "Nc1nnc(N)n1N", "growth inhibition": "-1.65% (inactive)"}, {"smiles": "CCOC(=O)COc1cc(Cl)c(S(=O)(=O)F)cc1Cl", "growth inhibition": "98% (active)"}, {"smiles": "C[As](C)(=S)[As](C)(C)=S", "growth inhibition": "69.9% (inactive)"}, {"smiles": "CCCCC[As](=O)(O)O", "growth inhibition": "7.95% (inactive)"}, {"smiles": "CCOS(=O)(=O)c1ccc(C)cc1", "growth inhibition": "-5.2% (inactive)"}, {"smiles": "COc1cccc(C2CC(=O)c3cccn32)c1", "note": "(stereo not given)", "growth inhibition": "-17.2% (inactive)"}, {"smiles": "CCC1([N+](=O)[O-])COP(=O)(NCc2ccncc2)OC1", "note": "(stereo not given)", "growth inhibition": "12.3% (inactive)"}, {"smiles": "C=C[C](=C)[Pb]([CH2]C)([CH2]C)[CH2]C", "growth inhibition": "5.5% (inactive)"}, {"smiles": "CN(C)C1C(=O)C(C(=O)NP(=O)(NCCCO)N(CCCl)CCCl)=C(O)C2(O)C(=O)C3=C(O)c4c(O)cccc4C(C)(O)C3CC12", "note": "(stereo not given)", "growth inhibition": "6.9% (inactive)"}, {"smiles": "CCCCCCCCCCCC(=O)[O][Pb]([CH2]CCC)([CH2]CCC)[O]C(=O)CCCCCCCCCCC", "growth inhibition": "23% (inactive)"}, {"smiles": "O=C(O)CCCC(=O)CCCC(=O)O", "growth inhibition": "21.4% (inactive)"}, {"smiles": "CN(C)C(=O)Oc1ccc(C2CCCN2C)cn1", "note": "(stereo not given)", "growth inhibition": "-22.7% (inactive)"}, {"smiles": "COc1ccc(/C=C(/C)[N+](=O)[O-])cc1OC", "growth inhibition": "99.5% (active)"}, {"smiles": "COc1cc2c(c(OC)c1OC)CC1c3c(cc4c(c3-2)OCO4)CCN1C", "note": "(stereo not given)", "growth inhibition": "-17.3% (inactive)"}, {"smiles": "Nc1ccc2ncccc2c1", "note": "(tested in a mixture with another compound)", "growth inhibition": "26.2% (inactive)"}, {"smiles": "CCCC[S][Sn]([CH2]CCC)([CH2]CCC)[S]CCCC", "growth inhibition": "95.5% (active)"}, {"smiles": "CCN(CC)c1cccc(OC(=O)NC)c1", "growth inhibition": "-10% (inactive)"}, {"smiles": "O=C1NCN(c2ccccc2)C12CCN(CCCS(=O)(=O)c1ccccc1)CC2", "growth inhibition": "-18% (inactive)"}, {"smiles": "O=[N+]([O-])c1ccc(P(=O)(O)O)cc1", "growth inhibition": "10.4% (inactive)"}, {"smiles": "CCOP(=O)(OCC)C(O)c1ccc(Cl)cc1", "note": "(stereo not given)", "growth inhibition": "-11.3% (inactive)"}, {"smiles": "C=CCC1(O)CCC2C3CCC4=CC(=O)CCC4=C3C=CC21CC", "note": "(stereo not given)", "growth inhibition": "21.6% (inactive)"}, {"smiles": "CC[C@@H](C)C(=O)O[C@H]1[C@H](O)[C@H]2[C@@H](CN3C[C@@H](C)CC[C@H]3[C@@]2(C)O)[C@@H]2C[C@]34O[C@@]5(O)[C@@H](OC(=O)[C@](C)(O)[C@@H](C)O)CC[C@@]3(C)[C@@H]5[C@@H](OC(C)=O)[C@@H](OC(C)=O)[C@H]4[C@@]21O", "growth inhibition": "25.5% (inactive)"}, {"smiles": "C(=NCCN1CCOCC1)=NC1CCCCC1", "growth inhibition": "-16.1% (inactive)"}, {"smiles": "CCOP(=O)(OCC)Oc1ccc(S(C)=O)cc1", "note": "(stereo not given)", "growth inhibition": "-0.25% (inactive)"}, {"smiles": "CCCCOP(=O)(CSCC)OCCCC", "growth inhibition": "-1.4% (inactive)"}, {"smiles": "Cn1c(O)c(C=N)c(=O)[nH]c1=O", "growth inhibition": "-8.3% (inactive)"}, {"smiles": "NNC(=O)CCC(N)C(=O)O", "note": "(stereo not given)", "growth inhibition": "-49% (inactive)"}, {"smiles": "COc1ccc(C(=O)O[C@H]2CC[C@@]3(C)[C@@H]4CC[C@H]5[C@]6(O)C[C@H](O)[C@@]7(O)[C@@H](CN8C[C@@H](C)CC[C@H]8[C@@]7(C)O)[C@]6(O)C[C@@]53OC24O)cc1OC", "growth inhibition": "-5.15% (inactive)"}, {"smiles": "CC(C)CC(C)OC(=O)Cc1ccccc1", "note": "(stereo not given)", "growth inhibition": "31.2% (inactive)"}, {"smiles": "NC1(C(=O)O)CCCC1", "growth inhibition": "-28.1% (inactive)"}]}]}
